The source made the active and inactive calls.
Columns and labels:
[1] = tested on: Human papillomavirus type 1a protein E7 (residues 44-93); experiment: small molecules binding HPV E7 44-93 – biochemical, small-molecule microarray, residues 44-93, 635 nm fluorescence, primary screen (AID 1108); conditions: fluorescence 635 nm, higher = more signal;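 further: E7 fragment applied at 1 µg/mL in TBST for 1 h at 4 C; score combines spot fluorescence with its signal to noise ratio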
[2] = hepatitis C replication reporter changes, two-sided – Huh7 cells, luciferase reporter, HCV replication inhibitor project, primary screen (AID 1109); conditions: Huh7 HCV replicon luciferase reporter, 48 h; higher = more signal;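 further: huh7 hepatoma cells harbouring a luciferase neomycin HCV replicon reporter; luciferase luminescence as measure of HCV replicon replication; test concentration not given here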
[3] = target: Left-right determination factor 2 (Homo sapiens) (UniProt O00292); experiment: small molecules binding LEFTY2 protein – biochemical, small-molecule microarray, 635 nm fluorescence scan, primary screen (AID 1110); conditions: higher = more signal
Left-right determination factor 2 (Homo sapiens), sequence (O00292 whole entry, looked up): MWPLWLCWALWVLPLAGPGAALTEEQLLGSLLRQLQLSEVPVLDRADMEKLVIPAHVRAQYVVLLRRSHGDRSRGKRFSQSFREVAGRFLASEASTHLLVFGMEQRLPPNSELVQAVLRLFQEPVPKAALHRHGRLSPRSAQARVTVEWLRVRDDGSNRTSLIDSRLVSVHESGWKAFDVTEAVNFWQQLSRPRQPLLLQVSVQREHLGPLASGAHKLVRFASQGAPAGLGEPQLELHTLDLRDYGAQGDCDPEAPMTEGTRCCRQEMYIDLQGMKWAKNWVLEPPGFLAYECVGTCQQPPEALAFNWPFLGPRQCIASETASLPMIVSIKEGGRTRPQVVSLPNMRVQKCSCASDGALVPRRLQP

[4] = target: Calmodulin-1 (Homo sapiens) (UniProt P0DP23); experiment: small molecules binding calmodulin-1 with EGTA – biochemical, small-molecule microarray, Cy5-labelled CALM1, profiling panel (AID 1111); conditions: Cy5-CALM1 binding fluorescence, higher = more signal;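 further: labelled calmodulin applied in Tris saline Tween buffer holding calcium plus EGTA and DTT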
[5] = target: Calmodulin-1 (Homo sapiens) (UniProt P0DP23); experiment: small molecules binding Ca-loaded calmodulin-1 – biochemical, small-molecule microarray, Cy5-labelled CALM1, plus calcium, artefact control for SMM control-protein annotation, profiling panel (AID 1112); conditions: Cy5-CALM1 binding fluorescence, higher = more signal;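 further: score merges spot fluorescence with signal to noise from triplicate slides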
[6] = probe aWnt5a binding to arrayed compounds – biochemical, biotinylated probe, 635/667 nm fluorescence, primary screen (AID 1113); conditions: small-molecule microarray, higher = more signal;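 further: score merges 667 nm fluorescence intensity with signal-to-noise per printed feature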
[7] = probe aShh binding to arrayed compounds – biochemical, biotinylated probe, 635/667 nm fluorescence, primary screen (AID 1114); conditions: small-molecule microarray, higher = more signal;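 further: probe is biotin-labelled aShh protein from a stem cell growth factor screen; measures binding of labelled protein to compounds printed on the slide; score merges feature fluorescence at 667 nm with signal-to-noise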
[8] = probe aNog binding to arrayed compounds – biochemical, biotinylated probe, 635/667 nm fluorescence, primary screen (AID 1115); conditions: small-molecule microarray, higher = more signal;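 further: probe is biotinylated aNog protein used at 0.15 µg/mL for 1 h at 4 C; z-score combines 667 nm fluorescence of each spot with its signal to noise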
[9] = target: Torsin-1A-interacting protein 1 (Homo sapiens) (UniProt Q5JTV8); experiment: compound microarray binding of lysate hLAP1 – cell lysate, small-molecule microarray, COS7 lysate, 635/667 nm fluorescence, primary screen (AID 1116); conditions: 635 nm fluorescence, higher = more signal
Torsin-1A-interacting protein 1 (Homo sapiens), sequence (Q5JTV8 whole entry, looked up): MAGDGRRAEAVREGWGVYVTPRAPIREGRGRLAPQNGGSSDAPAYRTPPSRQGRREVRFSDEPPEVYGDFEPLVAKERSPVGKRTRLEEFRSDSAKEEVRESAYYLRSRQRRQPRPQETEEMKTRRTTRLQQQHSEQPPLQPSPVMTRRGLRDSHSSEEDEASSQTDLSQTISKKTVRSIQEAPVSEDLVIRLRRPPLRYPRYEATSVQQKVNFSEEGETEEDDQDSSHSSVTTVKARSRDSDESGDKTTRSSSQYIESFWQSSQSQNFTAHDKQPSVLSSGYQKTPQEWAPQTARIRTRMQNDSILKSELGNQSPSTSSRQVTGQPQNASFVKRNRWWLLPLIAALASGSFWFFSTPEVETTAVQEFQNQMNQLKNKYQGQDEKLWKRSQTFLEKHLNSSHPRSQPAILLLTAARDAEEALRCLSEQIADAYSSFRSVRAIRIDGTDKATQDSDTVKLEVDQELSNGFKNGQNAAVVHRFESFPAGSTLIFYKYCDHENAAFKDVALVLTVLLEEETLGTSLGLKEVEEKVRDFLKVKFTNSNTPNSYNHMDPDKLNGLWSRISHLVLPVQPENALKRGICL

[10] = target: Alpha-bungarotoxin (Bungarus multicinctus) (UniProt P60615); experiment: compounds binding labelled alpha-BTX control protein – biochemical, small-molecule microarray, Alexa647 label, 635/667 nm fluorescence, artefact control for SMM control protein annotation, profiling panel (AID 1117); conditions: alpha-BTX-A647 binding fluorescence, higher = more signal
Alpha-bungarotoxin (Bungarus multicinctus), sequence (P60615 whole entry, looked up): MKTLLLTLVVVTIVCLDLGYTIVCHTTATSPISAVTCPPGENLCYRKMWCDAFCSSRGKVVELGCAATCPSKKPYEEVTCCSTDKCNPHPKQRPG

Albumin (Bos taurus) = Albumin (Bos taurus) (UniProt P02769); experiment: compounds binding labelled BSA control protein – biochemical, small-molecule microarray, Alexa647 label, 635/667 nm fluorescence, artefact control for SMM control protein annotation, profiling panel (AID 1118); conditions: BSA-A647 binding, fluorescence 635 nm, higher = more signal;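 further: score merges 667 nm emission intensity and signal-to-noise per printed compound spot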
Albumin (Bos taurus), sequence (P02769 whole entry, looked up): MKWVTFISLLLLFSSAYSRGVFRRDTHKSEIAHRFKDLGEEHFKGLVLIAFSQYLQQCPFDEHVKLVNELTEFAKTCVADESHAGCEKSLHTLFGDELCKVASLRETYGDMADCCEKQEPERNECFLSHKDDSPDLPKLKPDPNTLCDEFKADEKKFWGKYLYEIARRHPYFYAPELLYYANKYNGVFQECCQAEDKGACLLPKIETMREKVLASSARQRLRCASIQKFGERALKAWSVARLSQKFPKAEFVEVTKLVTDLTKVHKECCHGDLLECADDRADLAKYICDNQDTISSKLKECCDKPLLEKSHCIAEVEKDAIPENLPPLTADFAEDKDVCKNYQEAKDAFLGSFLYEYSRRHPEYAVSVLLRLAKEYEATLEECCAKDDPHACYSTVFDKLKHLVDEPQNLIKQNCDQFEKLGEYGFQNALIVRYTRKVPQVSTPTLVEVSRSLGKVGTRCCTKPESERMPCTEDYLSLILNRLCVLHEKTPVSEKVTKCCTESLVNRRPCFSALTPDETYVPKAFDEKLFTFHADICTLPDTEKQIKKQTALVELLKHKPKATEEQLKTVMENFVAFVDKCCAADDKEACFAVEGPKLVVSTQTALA

[11] = probe aXIP binding to arrayed compounds – biochemical, NeuroSMM set, 635/667 nm fluorescence, primary screen (AID 1119); conditions: small-molecule microarray, higher = more signal, called active from +8 up or from −8 down;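 further: probe is the protein aXip251-270 applied at 1 µg/mL to compound-printed slides; binding of probe to printed compounds measured as 667 nm fluorescence plus signal to noise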
[12] = probe aNOTCH3 binding on compound microarray – biochemical, small-molecule microarray, 635/667 nm fluorescence, primary screen (AID 1120); conditions: higher = more signal;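 further: probe is a biotin-tagged antibody raised against NOTCH3 rather than NOTCH3 protein; score merges spot fluorescence near 667 nm with spot signal to noise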
[13] = probe aNOTCH2 binding on compound microarray – biochemical, small-molecule microarray, 635/667 nm fluorescence, primary screen (AID 1121); conditions: higher = more signal;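 further: score merges feature fluorescence read at 667 nm with its signal to noise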
[14] = target: Carbonic anhydrase 2 (Homo sapiens) (UniProt P00918); experiment: compounds binding carbonic anhydrase 2 – biochemical, small-molecule microarray, Alexa647-labelled CAII, profiling panel (AID 1122); conditions: CAII-A647 binding fluorescence, higher = more signal
[15] = COS7 lysate on small-molecule microarray, probe aHis, 635 nm (AID 1123); conditions: COS7 cell lysate, fluorescence, higher = more signal;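 further: z-score combines 667nm fluorescence intensity with signal-to-noise per printed compound spot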
[16] = probe aLAP1 signal on lysate-treated microarray – cell lysate, small-molecule microarray, COS7 lysate, primary screen (AID 1124); conditions: probe aLAP1, fluorescence, higher = more signal;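 further: lysate comes from COS7 cells expressing LAP1 and is applied at 0.3 µg/mL; score merges spot fluorescence near 667 nm with signal-to-noise over triplicate slides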
Sam68 (KHDRBS1) = experiment: compounds binding KHDRBS1 protein – biochemical, small-molecule microarray, 635 nm fluorescence, primary screen (AID 1125); conditions: higher = more signal;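 further: score merges 667 nm channel intensity with signal to noise over triplicate slides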
[17] = tested on: Chordin-like protein 2 (CHRDL2); experiment: compounds binding chordin-like 2 – biochemical, small-molecule microarray, 635 nm fluorescence, primary screen (AID 1126); conditions: fluorescence 635 nm, higher = more signal;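 further: printed compound slides probed with Chrdl2 protein at 4 µg/mL for 1 h at 4 C; score merges 667 nm emission intensity with signal to noise over three replicate slides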
[18] = target: Concanavalin-A (Canavalia ensiformis) (UniProt P02866); experiment: compounds binding concanavalin A lectin – biochemical, small-molecule microarray, Alexa647 label, 635 nm, artefact control for SMM control protein annotation, primary screen (AID 1127); conditions: ConA-A647 binding fluorescence, higher = more signal;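 further: z combines 667 nm emission intensity with signal-to-noise across three replicate slides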
Concanavalin-A (Canavalia ensiformis), sequence (P02866 whole entry, looked up): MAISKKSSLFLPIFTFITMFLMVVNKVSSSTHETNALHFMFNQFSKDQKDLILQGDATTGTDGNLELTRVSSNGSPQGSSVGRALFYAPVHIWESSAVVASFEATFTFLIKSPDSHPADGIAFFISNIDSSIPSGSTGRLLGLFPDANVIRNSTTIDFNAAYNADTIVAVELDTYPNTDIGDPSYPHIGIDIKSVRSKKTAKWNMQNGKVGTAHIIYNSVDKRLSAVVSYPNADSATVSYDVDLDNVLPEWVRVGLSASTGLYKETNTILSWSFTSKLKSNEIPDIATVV

SMILES | composite z-score [1] | z-score [2] | composite z-score [3] | composite z-score [4] | composite z-score [5] | composite z-score [6] | composite z-score [7] | composite z-score [8] | composite z-score [9] | composite z-score [10] | composite z-score (Albumin (Bos taurus)) | composite Z-score [11] | composite z-score [12] | composite z-score [13] | composite z-score [14] | composite z-score [15] | composite z-score [16] | composite z-score (Sam68 (KHDRBS1)) | composite z-score [17] | composite z-score [18]
COc1ccc(CN(C2=CC[C@@]3(C(N)=O)C(=O)C(Cl)=C(Cl)C(=O)[C@@]3(C#N)C2)S(=O)(=O)c2ccc(Br)cc2)cc1 | 0.731 | -1.56 | -0.885 | 1.1 | 0.391 | -0.11 | -0.0769 | 0.784 | 1.02 | -0.181 | 1 | 0.317 (inactive) | -0.128 | -0.0273 | 0.863 | 1.84 | 0.834 | 0.295 | -1.54 | 0.0331
COCCCNC(=O)[C@@]1(Sc2ccc(C)cc2)CC(=O)N(C2CCCCC2)[C@@H]1c1ccc(CO)cc1 | 0.104 | -1.19 | -0.942 | -0.206 | 0.0573 | -0.0799 | -0.0643 | 0.684 | 0.447 | -0.255 | -0.111 | -0.513 (inactive) | -0.337 | -0.12 | 0.71 | 1.62 | 1.21 | -0.281 | -0.975 | -0.305
COCCOC(=O)N1C(=O)[C@@]2(c3cc(C#CC4=CCCCC4)ccc31)[C@H](C(=O)N1CCCCCCC1)[C@H]1C(=O)O[C@H](c3ccccc3)[C@H](c3ccccc3)N1[C@@H]2c1ccc(O)cc1 | 1.26 | -1.35 | 0.134 | 0.765 | 0.522 | -0.001 | 0.156 | -0.0901 | 0.775 | 0.743 | 0.25 | 0.0769 (inactive) | 0.183 | 0.103 | 0.334 | 2.17 | 0.147 | 1.25 | 0.277 | 0.622
COC(=O)c1c2oc(c1C(=O)OC)C(=O)N(C)Cc1cn(nn1)C[C@H](Cc1ccccc1)NC(=O)N[C@H](CO)CC2 | -1.07 | -1.18 | -0.683 | -0.633 | -0.197 | -0.246 | -0.154 | -0.299 | -0.641 | -0.277 | -0.56 | -0.2 (inactive) | -0.155 | -0.18 | -0.41 | -0.69 | -0.161 | -0.947 | -0.516 | -1.17
CN1C(=O)C2C=CC(C(O)C#Cc3ccccc3)N(Nc3ccccc3)C2C1=O (stereo not given) | 1.45 | 0.234 | 0.302 | 1.18 | 0.533 | 0.0381 | -0.0243 | 1.35 | 1.11 | 1.35 | 1.03 | -0.0662 (inactive) | 0.405 | 0.0363 | 0.663 | 2.96 | 0.553 | 1.35 | -0.0655 | 1.09
O=C1O[C@H](c2ccccc2)[C@H](c2ccccc2)N2[C@H]1[C@@H](C(=O)Nc1nc3ccccc3s1)[C@]1(C(=O)Nc3ccc(C#CCCO)cc31)[C@H]2c1ccc(O)cc1 | 1.4 | -0.829 | 0.691 | 0.628 | -0.0808 | -0.0519 | -0.0035 | -0.28 | 0.799 | 0.369 | 0.497 | -0.0959 (inactive) | 0.199 | -0.156 | 0.5 | 1.75 | 0.278 | 1.02 | 0.172 | 1.16
C=CCN1C(=O)[C@@]2(CCS(=O)(=O)c3ccccc3)N=C(c3ccc(OCCCO)cc3)O[C@H]2c2ccccc21 | 1.42 | -1.97 | 0.876 | 1.94 | -0.313 | 0.0215 | -0.304 | 0.906 | 0.791 | 1.22 | -0.567 | -0.101 (inactive) | -0.0302 | -0.0664 | 0.277 | 2.53 | 0.207 | 0.988 | 0.83 | 1.12
COc1ccccc1CN1C(=O)c2ccccc2[C@@]2(Cc3ccccc3N(CC(F)(F)F)C2=O)[C@@H]1c1ccc(CO)cc1 | 0.802 | -0.521 | 0.244 | -0.504 | -0.723 | 0.13 | -0.308 | 1.68 | -0.0328 | 0.118 | -0.826 | -0.137 (inactive) | -0.251 | 0.156 | 0.757 | 0.384 | 2.4 | 0.707 | 1.03 | 0.331
O=C(NCCCCCNC(=O)/C(Cc1ccccc1)=N/O)OCc1ccccc1 | -0.0938 | -1.24 | 0.629 | -0.503 | -0.592 | -0.0445 | -0.426 | -0.633 | 0.154 | 0.269 | -0.0396 | -0.136 (inactive) | -0.165 | -0.195 | -0.162 | -0.564 | 0.148 | -0.0603 | 0.366 | -0.485
COCC1=C2[C@@H](CCc3ccccc3)OB(O)C[C@@H]2[C@@H]2C(=O)C=CC(=O)[C@@H]2C1 | 1.01 | -2.08 | 0.363 | 1.03 | 0.344 | -0.101 | 0.0684 | 0.26 | 0.236 | 1.43 | 0.739 | -0.228 (inactive) | 0.334 | -0.12 | 0.295 | 0.883 | 0.481 | 1.31 | 0.0197 | 1.02
CC(CO)N1C(=O)[C@@H]2[C@H]3C(=O)OCC=C[C@H]3OC23C=CCN(C(C)(C)C)C(=O)[C@@H]13 (stereo not given in full) | -1.89 | -0.619 | -0.7 | -0.119 | -0.72 | 0.308 | -0.289 | -0.158 | -1.13 | 0.193 | -0.0964 | 1.03 (inactive) | -0.242 | -0.125 | 0.852 | -0.856 | -0.604 | -1.05 | -0.508 | 0.251
